Data on 30 molecules can be found in PubChem BioAssay (EPA / NIEHS).

Results filed as inconclusive are left out. Calls of active or inactive are those of the source. The calls were made as follows, unless noted: active = hit-call score of the fitted dose curve at least 0.9, where 1 is the maximum; inactive = score below 0.9.

Test [1] deals with SRY-box transcription factor 2 (SOX2) Protein Expression, Deisenroth Lab, SOX2 (gene 6657). The test is described as follows: CCTE_Deisenroth_DEVTOX-GLR_Endo_SOX2: CCTE's DevTox GLR-Endo Assay Evaluation of SRY-box transcription factor 2 (SOX2) Protein Expression, Deisenroth Lab (AID 2284412; active = hit-call score of the fitted dose curve at least 0.9, where 1 is the maximum). The gist of the method:
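Endpoint is percent SOX2-positive cells (SOX2+ count/total cells) minus 0.2% DMSO control, from high-content imaging of fixed, nuclear-stained RUES2-GLR cells. Dosing twice at 24 h intervals over 48 h differentiation, 1 nM–200 uM in 10 points.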

Test [2] deals with SRY-box transcription factor 17 (SOX17) Protein Expression, Deisenroth Lab, SOX17 (gene 64321). The test is described as follows: CCTE_Deisenroth_DEVTOX-GLR_Endo_SOX17: CCTE's DevTox GLR-Endo Assay Evaluation of SRY-box transcription factor 17 (SOX17) Protein Expression, Deisenroth Lab (AID 2284413). Summed up: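 RUES2-GLR human pluripotent cells were seeded 24 h, then differentiated toward endoderm for 48 h with two chemical exposures 24 h apart (10-point series, 1 nM - 200 uM). Nuclei-stained fixed cells were imaged; endpoint is percent change in SOX17+ cells versus 0.2% DMSO.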

Test [3] deals with Brachyury (BRA) Protein Expression, TBXT (gene 6862). The test is described as follows: CCTE_Deisenroth_DEVTOX-GLR_Endo_BRA: CCTE's DevTox GLR-Endo Assay Evaluation of Brachyury (BRA) Protein Expression, Deisenroth Lab (AID 2284417). Summed up:
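Read-out: BRA+ cell count divided by total cell count by high-content imaging (5 fields per well), expressed relative to 0.2% DMSO solvent control. RUES2-GLR cells dosed twice over a 48 h differentiation; concentrations 1 nM - 200 uM.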

The nature of test [4]: CCTE_Deisenroth_DEVTOX-GLR_Endo_CellCount: Viability Assessment in CCTE's DevTox GLR-Endo Assay, Deisenroth Lab (AID 2284420). Summed up:
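Viability in differentiating RUES2-GLR cultures is scored by fluorescent nuclear counts after 48 h and two 24-hourly chemical treatments, as percent change from the 0.2% DMSO control.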

Test [5] has as its system SRY-box transcription factor 17 (SOX17) Protein Expression, Deisenroth Lab, SOX17 (gene 64321). The test is described as follows: CCTE_Deisenroth_DEVTOX-GLR_Pluri_SOX17: CCTE's DevTox GLR-Pluri Assay Evaluation of SRY-box transcription factor 17 (SOX17) Protein Expression, Deisenroth Lab (AID 2284427; active = hit-call score of the fitted dose curve at least 0.9, where 1 is the maximum). Summed up:
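Seed cells 24 h; differentiate 48 h, dosing at 0 and 24 h (1 nM - 200 uM); fix, stain nuclei, image 5 fields per well; count SOX17+ cells over total cells and subtract 0.2% DMSO control.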

Test [6] has as its system SRY-box transcription factor 2 (SOX2) Protein Expression, Deisenroth Lab, SOX2 (gene 6657). The test is described as follows: CCTE_Deisenroth_DEVTOX-GLR_Pluri_SOX2: CCTE's DevTox GLR-Pluri Assay Evaluation of SRY-box transcription factor 2 (SOX2) Protein Expression, Deisenroth Lab (AID 2284428). Summed up:
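SOX2 expression frequency is scored in a human pluripotent reporter line, RUES2-GLR, exposed to chemicals twice over 48 h. Imaging-based SOX2+ cell percentage is normalized as change versus 0.2% DMSO.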

For test [7], the system named is Brachyury (BRA) Protein Expression, Deisenroth Lab, TBXT (gene 6862). The test is described as follows: CCTE_Deisenroth_DEVTOX-GLR_Pluri_BRA: CCTE's DevTox GLR-Pluri Assay Evaluation of Brachyury (BRA) Protein Expression, Deisenroth Lab (AID 2284429; active = hit-call score of the fitted dose curve at least 0.9, where 1 is the maximum). The gist of the method:
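Percent BRA+ cells (BRA+ count over total cells) by high-content imaging of fixed RUES2-GLR cultures, corrected by 0.2% DMSO control. Cells received two doses over 48-hour differentiation, 1 nM–200 uM, n=4 experiments.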

A short description of test [8]: CCTE_Deisenroth_DEVTOX-GLR_Pluri_CellCount: Viability Assessment in CCTE's DevTox GLR-Pluri Assay Evaluation of Total Cell Counts, Deisenroth Lab (AID 2284430). The gist of the method:
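Cytotoxicity readout: fluorescent nuclei counts by high-content imaging, expressed as percent change relative to 0.2% DMSO. Human RUES2-GLR pluripotent line differentiated 48 h, dosed twice at 24-h intervals across 1 nM - 200 uM (10 points).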

In test [9] the test system is TTR (gene 7276). The test is described as follows: CCTE_GLTED_hTTR_0.125uM: CCTE's human Transthyretin (hTTR) Inhibition Assay, with 0.125uM TTR, Great Lakes Toxicology and Ecology Division (GLTED) Lab (AID 2284431).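 Also: hits lower the fluorescence signal relative to DMSO baseline.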 The gist of the method:
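Probe-displacement format: chemicals competing for the T4 site release ANSA from 0.125uM TTR during a 2 h incubation, measured by fluorescence at 380 excitation and 475 emission.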

A short description of test [10]: CCTE_Padilla_ZF_Score.Craniofacial: CCTE's 144 Hour Post-fertilization zebrafish Assay Score for Craniofacial Malformation, Padilla Lab (AID 2284405). Summed up:
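Craniofacial defects were scored at 6 dpf by two blinded observers using stereomicroscopy. Exposure of wild-type embryos began at 6–8 hpf in sealed wells of 10% Hanks' solution at 26C, with chemical removed by rinsing at 5 dpf.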

A short description of test [11]: CCTE_Padilla_ZF_Score.Edema: CCTE's 144 Hour Post-fertilization zebrafish Assay Score for Edema Malformation, Padilla Lab (AID 2284406). Summed up: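 Edema scored at 6 dpf by two blinded observers under a stereo microscope, in single outbred wild-type larvae exposed from 6-8 hpf in sealed wells (Hanks', 26C, 14:10 h light) and chemical-free after a 5 dpf rinse.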

Test [12] can be described thus: CCTE_Padilla_ZF_Score.Spine: CCTE's 144 Hour Post-fertilization zebrafish Assay Score for Spine Malformation, Padilla Lab (AID 2284407). Summed up:
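Spine malformation scored at 6 dpf by two independent blinded observers under stereomicroscope, after static sealed exposure from 6–8 hpf at 26C in Hanks' solution with rinse on 5 dpf. Positive-direction fit against DMSO control.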

A short description of test [13]: CCTE_Padilla_ZF_Score.Swim_bladder: CCTE's 144 Hour Post-fertilization zebrafish Assay Score for Swim Bladder Malformation, Padilla Lab (AID 2284408). Summed up:
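Swim bladder inflation scored at 6 dpf by two blinded observers under a stereo microscope. Exposure ran from 6–8 hpf in sealed wells of 10% Hanks' at 26C, with rinsing at 5 dpf; DMSO served as baseline.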

The nature of test [14]: CCTE_Padilla_ZF_Score.Position: CCTE's 144 Hour Post-fertilization zebrafish Assay Score for Position, Padilla Lab (AID 2284409). The gist of the method:
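Wild-type zebrafish embryos (with chorions) exposed singly from 6–8 hpf in sealed wells of Hanks' solution at 26C, rinsed at 5 dpf. At 6 dpf, blinded assessors scored abnormal water-column position by brightfield stereomicroscopy, relative to DMSO.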

Test [15] is described as follows: CCTE_Padilla_ZF_Score.Living: CCTE's 144 Hour Post-fertilization zebrafish Assay Score for Viability, Padilla Lab (AID 2284410).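 Also: larval death at 6 dpf judged by absent heartbeat or coagulation.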 Summed up: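 Mortality at 6 dpf, judged as absent heartbeat or coagulation by two blinded observers, after sealed static exposure beginning at 6–8 hpf at 26C. Larvae were rinsed free of chemical at 5 dpf, and activity was fitted relative to DMSO.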

Test [16] can be described thus: CCTE_Padilla_ZF_Score.General: CCTE's 144 Hour Post-fertilization zebrafish Assay Score for General Malformation, Padilla Lab (AID 2284411). Summed up: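 Malformation, death and hatching were scored at 6 dpf by two blinded observers under a stereo microscope. Embryos were dosed singly from 6-8 hpf in sealed plates of 10% Hanks' at 26C and rinsed on 5 dpf; DMSO baseline.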

Test [17] in a line: CCTE_Padilla_ZF_Score.Tail: CCTE's 144 Hour Post-fertilization zebrafish Assay Score for Tail Malformation, Padilla Lab (AID 2284414). The gist of the method:
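Tail malformations were scored at 6 dpf by two blinded assessors under a stereo microscope. Chorionated embryos had been exposed from 6-8 hpf in sealed wells of 10% Hanks' at 26 C, then rinsed free of chemical at 5 dpf.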

A short description of test [18]: CCTE_Padilla_ZF_Score.Blood_pooling: CCTE's 144 Hour Post-fertilization zebrafish Assay Score for Blood Pooling, Padilla Lab (AID 2284415). Summed up:
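Blood pooling was scored at 6 dpf under a stereo microscope by two blinded assessors, fitted upward against DMSO. Single embryos were dosed at 6–8 hpf in 10% Hanks', kept sealed at 26C (14:10 h cycle) and rinsed at 5 dpf.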

A short description of test [19]: CCTE_Padilla_ZF_Score.Any: CCTE's 144 Hour Post-fertilization zebrafish Assay Score for Any Mortality or Malformation, Padilla Lab (AID 2284416). Summed up: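 Wild-type zebrafish embryos with chorions, one per well in 10% Hanks' from 6–8 hpf, dosed in sealed plates at 26 C, 14:10 h light:dark; rinsed at 5 dpf; blinded scoring at 6 dpf for death or malformation, versus DMSO.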

For `CS(=O)(=O)OCCCCOS(C)(=O)=O`, the result in test [1] was inactive. In addition, the AC50 in test [2] is 44.5 µM (active); in [3], 100 µM (active); in test [4], 14.4 µM (active); in test [5], 45.4 µM (active); in test [6], 2.44 µM (active); in test [7], 50.7 µM (active). Moreover, the AC50 in test [8] was 20.1 µM (active).

As to `N[C@@H](Cc1cc(I)c(Oc2cc(I)c(O)c(I)c2)c(I)c1)C(=O)O`, in [9], the AC50 is 0.0822 µM (active).

For `OCc1cccc(Oc2ccccc2)c1`, in test [9], the AC50 was 12.2 µM (active).

For the molecule `CCCCCCCCc1ccc(S(=O)(=O)O)cc1`, in test [9], the AC50 was 2.97 µM (active).

For `FC(F)(F)COCC(F)(F)F`, the result in test [10], in [11], in test [12], in test [13], in test [14] and in test [15] was inactive. Also, the outcome in test [16], in test [17], in [18] and in test [19] was inactive.

Turning to `O=C(Nc1ccc2c(O)c(N=Nc3ccc(N=Nc4ccc(S(=O)(=O)O)cc4)cc3)c(S(=O)(=O)O)cc2c1)c1ccccc1`, the AC50 in [9] is 9.92 µM (active).

Take `Oc1ccc2cc(SSc3ccc4cc(O)ccc4c3)ccc2c1`: the AC50 in test [9] was 0.113 µM (active).

In the case of `CCN(CC)C(=O)N(CC)CC`, the molecule was classed as inactive in test [16].

With `CN(c1nccc(=O)[nH]1)C1CCN(c2nc3ccccc3n2Cc2ccc(F)cc2)CC1`, the outcome in test [16] was inactive.

With `CC(C)c1ccccc1O`, the AC50 in [9] is 32.4 µM (active).

Regarding `COc1ccc(N=Nc2cc(C)c(N=Nc3ccc(S(=O)(=O)O)cc3)cc2OC)cc1`, the AC50 in test [9] was 0.385 µM (active).

For the molecule `C=C(C)C(=O)OCCOCCOCCOC(=O)C(=C)C`, the call in [16] was inactive.

As to `Nc1ccc2cc(S(=O)(=O)O)cc(O)c2c1N=Nc1ccccc1C(F)(F)F`, the AC50 in [9] was 0.0397 µM (active).

With `CC(C)CCCCCCCCCCCCCCC(=O)O`, the AC50 in test [9] was 0.891 µM (active).

On to `C=C[Si]1(C)O[Si](C)(C=C)O[Si](C)(C=C)O[Si](C)(C=C)O1` (stereo unspecified), for which the AC50 in test [9] was 50 µM (active).

On to `COc1ccc(CCN2CCC(Nc3nc4ccccc4n3Cc3ccc(F)cc3)CC2)cc1`, for which the AC50 in [16] was 0.439 µM (active).

On to `C[C@@H]1CCN(C(=O)[C@H](CCCN=C(N)N)NS(=O)(=O)c2cccc3c2NC[C@H](C)C3)[C@@H](C(=O)O)C1`, for which the outcome in test [16] was inactive.

Take `Cc1cc(S(=O)(=O)O)ccc1N=Nc1c(O)ccc2ccccc12`: in test [9], the AC50 was 0.079 µM (active).

As to `CCCCCCC(CO)CCCC` (stereo unspecified), the AC50 in test [9] was 46.7 µM (active).

Turning to `O=[N+]([O-])c1ccc(O)cc1C(F)(F)F`, the AC50 in [9] is 0.111 µM (active).

Turning to `CCCCC(CC)COC(=O)c1ccc(O)cc1` (stereo unspecified), in test [9], the AC50 was 0.434 µM (active).

`C=C(C)C(=O)OCCOCCOCCOCCOC(=O)C(=C)C`: the outcome in [16] was inactive.

Take `Cc1ccc(S(=O)(=O)Oc2ccc(N=Nc3ccc(-c4ccc(N=Nc5c(O)ccc6cc(S(=O)(=O)O)cc(S(=O)(=O)O)c56)c(C)c4)cc3C)cc2)cc1`: in test [9], the AC50 was 0.912 µM (active).

In the case of `Nc1ccccc1[N+](=O)[O-]`, the AC50 in test [9] is 20.3 µM (active).

For `c1ccc(CCc2ccccc2)cc1`, the result in [16] was inactive.

Consider `BrCc1cccc(Oc2ccccc2)c1`, for which the AC50 in test [9] is 4.22 µM (active).

Turning to `CC1(C)C2=CCCC(C)(C)[C@]23CC[C@H]1C3`, the result in [16] was inactive.

Regarding `C=Cc1ccncc1`, the AC50 in test [16] is 22.6 µM (active).

For the molecule `c1ccc(Oc2ccccc2)cc1`, the molecule was classed as inactive in test [16].

With `CCCCCC(C=O)=Cc1ccccc1`, the outcome in [16] was inactive.

A word on the AC50: it is the midpoint of the concentration-response curve, whichever way the signal moves.
